Here are results for one compound from ChEMBL document CHEMBL2218924, “A broad activity screen in support of a chemogenomic map for kinase signalling research and drug discovery” (Biochem J, 2013).

In general, residual activity refers to the signal under treatment as a percentage of the control signal. Lower therefore signals little activity left.

Assay [1] has as its target T1, Ephrin type-A receptor 3 (Homo sapiens) (UniProt P29320).
T1 sequence (whole entry): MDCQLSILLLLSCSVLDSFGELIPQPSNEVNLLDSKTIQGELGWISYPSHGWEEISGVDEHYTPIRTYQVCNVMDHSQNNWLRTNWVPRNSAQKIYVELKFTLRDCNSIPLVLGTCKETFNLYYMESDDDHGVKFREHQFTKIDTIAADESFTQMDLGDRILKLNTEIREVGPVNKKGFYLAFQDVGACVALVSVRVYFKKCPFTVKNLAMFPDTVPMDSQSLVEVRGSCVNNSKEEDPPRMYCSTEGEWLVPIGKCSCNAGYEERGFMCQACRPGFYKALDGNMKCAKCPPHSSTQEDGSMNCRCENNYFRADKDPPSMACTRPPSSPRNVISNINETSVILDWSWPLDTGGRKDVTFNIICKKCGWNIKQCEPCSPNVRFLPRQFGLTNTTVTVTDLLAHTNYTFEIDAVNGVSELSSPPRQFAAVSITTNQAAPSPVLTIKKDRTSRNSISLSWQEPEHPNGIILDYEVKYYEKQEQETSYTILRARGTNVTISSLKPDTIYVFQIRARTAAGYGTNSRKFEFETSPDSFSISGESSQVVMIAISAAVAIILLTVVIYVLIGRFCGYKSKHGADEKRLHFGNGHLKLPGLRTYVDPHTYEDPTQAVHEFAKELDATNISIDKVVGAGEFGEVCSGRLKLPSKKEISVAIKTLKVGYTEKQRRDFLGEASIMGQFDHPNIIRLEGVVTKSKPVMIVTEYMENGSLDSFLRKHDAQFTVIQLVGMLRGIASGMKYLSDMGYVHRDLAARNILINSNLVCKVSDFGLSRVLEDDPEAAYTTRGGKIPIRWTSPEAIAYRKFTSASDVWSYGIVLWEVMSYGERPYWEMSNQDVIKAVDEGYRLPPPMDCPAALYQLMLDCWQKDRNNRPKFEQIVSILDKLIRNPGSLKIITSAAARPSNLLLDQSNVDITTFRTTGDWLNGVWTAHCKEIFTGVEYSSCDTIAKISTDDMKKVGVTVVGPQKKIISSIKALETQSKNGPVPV
To be noted: at 10 µM.

In assay [2] the target is Ephrin type-A receptor 4 (Homo sapiens) (UniProt P54764). To be noted: at 1 µM.
Assay [3] has the same target. To be noted: at 10 µM.
Assay [4] has as its target Ephrin type-A receptor 5 (Homo sapiens) (UniProt P54756). To be noted: at 1 µM.
For assay [5] the target is unchanged. Particulars: at 10 µM.
Assay [6] has as its target Ephrin type-A receptor 7 (Homo sapiens) (UniProt Q15375). Particulars: at 1 µM.
The target is the same in assay [7]. To be noted: at 10 µM.
The target in assay [8] is T2, Ephrin type-A receptor 8 (Homo sapiens) (UniProt P29322).
T2 sequence (whole entry): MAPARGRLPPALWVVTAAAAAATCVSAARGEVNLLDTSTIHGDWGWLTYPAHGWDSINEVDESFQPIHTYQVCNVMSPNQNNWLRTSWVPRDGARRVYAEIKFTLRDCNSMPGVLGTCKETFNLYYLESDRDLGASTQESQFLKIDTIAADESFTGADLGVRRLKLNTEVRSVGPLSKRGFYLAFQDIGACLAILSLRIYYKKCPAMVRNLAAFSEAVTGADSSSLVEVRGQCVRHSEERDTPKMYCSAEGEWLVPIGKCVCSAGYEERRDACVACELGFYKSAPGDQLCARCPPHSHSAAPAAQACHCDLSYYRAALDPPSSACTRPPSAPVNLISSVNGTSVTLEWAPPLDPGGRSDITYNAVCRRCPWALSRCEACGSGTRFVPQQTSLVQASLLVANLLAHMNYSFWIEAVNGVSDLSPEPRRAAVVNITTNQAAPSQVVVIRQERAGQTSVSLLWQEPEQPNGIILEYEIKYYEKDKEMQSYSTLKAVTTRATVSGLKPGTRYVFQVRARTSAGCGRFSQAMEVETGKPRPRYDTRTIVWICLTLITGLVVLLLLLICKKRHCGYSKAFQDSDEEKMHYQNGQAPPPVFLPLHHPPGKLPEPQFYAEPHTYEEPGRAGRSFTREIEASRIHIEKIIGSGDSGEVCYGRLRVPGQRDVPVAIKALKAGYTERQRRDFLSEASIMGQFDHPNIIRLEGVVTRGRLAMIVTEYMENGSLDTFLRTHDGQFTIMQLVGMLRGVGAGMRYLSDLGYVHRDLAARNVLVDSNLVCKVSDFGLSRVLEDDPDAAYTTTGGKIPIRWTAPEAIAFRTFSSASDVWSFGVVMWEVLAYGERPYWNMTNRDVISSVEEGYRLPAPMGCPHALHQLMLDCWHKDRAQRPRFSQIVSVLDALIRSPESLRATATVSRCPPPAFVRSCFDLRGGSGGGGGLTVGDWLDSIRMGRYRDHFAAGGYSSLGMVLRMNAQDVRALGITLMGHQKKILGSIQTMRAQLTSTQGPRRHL
To be noted: at 1 µM.

In assay [9] the target is T2, Ephrin type-A receptor 8 (Homo sapiens). Particulars: at 10 µM.
The target of assay [10] is T3, Ephrin type-B receptor 1 (Homo sapiens) (UniProt P54762).
T3 sequence (whole entry): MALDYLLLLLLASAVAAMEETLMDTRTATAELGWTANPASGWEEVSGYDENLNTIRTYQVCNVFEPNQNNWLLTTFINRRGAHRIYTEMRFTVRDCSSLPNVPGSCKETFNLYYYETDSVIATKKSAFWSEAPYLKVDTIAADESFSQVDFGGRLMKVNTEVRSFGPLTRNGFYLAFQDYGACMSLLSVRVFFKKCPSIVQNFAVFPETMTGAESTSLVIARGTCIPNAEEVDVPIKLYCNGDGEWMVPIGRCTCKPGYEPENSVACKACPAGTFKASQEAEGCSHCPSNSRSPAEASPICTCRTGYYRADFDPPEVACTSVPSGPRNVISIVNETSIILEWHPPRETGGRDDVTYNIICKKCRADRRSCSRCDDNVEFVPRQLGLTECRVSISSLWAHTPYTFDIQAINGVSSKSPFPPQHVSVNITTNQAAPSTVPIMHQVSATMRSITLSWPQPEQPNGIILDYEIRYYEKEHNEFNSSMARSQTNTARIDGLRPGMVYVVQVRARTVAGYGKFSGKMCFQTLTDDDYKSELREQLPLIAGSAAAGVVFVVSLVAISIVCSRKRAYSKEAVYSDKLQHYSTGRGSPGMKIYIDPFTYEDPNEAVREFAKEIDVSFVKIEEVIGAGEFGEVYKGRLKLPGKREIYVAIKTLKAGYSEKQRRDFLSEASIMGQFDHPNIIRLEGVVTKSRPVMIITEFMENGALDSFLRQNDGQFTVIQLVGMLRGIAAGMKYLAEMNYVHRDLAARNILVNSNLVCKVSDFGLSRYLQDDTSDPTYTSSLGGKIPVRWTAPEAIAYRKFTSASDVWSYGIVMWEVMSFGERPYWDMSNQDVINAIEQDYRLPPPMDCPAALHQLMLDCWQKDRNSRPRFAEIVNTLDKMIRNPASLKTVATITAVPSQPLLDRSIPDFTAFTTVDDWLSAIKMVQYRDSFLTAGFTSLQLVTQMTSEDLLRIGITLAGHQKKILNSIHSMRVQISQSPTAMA
Particulars: at 1 µM.

Ephrin type-A receptor 7 (Homo sapiens), sequence (Q15375 28-998 limits assumed): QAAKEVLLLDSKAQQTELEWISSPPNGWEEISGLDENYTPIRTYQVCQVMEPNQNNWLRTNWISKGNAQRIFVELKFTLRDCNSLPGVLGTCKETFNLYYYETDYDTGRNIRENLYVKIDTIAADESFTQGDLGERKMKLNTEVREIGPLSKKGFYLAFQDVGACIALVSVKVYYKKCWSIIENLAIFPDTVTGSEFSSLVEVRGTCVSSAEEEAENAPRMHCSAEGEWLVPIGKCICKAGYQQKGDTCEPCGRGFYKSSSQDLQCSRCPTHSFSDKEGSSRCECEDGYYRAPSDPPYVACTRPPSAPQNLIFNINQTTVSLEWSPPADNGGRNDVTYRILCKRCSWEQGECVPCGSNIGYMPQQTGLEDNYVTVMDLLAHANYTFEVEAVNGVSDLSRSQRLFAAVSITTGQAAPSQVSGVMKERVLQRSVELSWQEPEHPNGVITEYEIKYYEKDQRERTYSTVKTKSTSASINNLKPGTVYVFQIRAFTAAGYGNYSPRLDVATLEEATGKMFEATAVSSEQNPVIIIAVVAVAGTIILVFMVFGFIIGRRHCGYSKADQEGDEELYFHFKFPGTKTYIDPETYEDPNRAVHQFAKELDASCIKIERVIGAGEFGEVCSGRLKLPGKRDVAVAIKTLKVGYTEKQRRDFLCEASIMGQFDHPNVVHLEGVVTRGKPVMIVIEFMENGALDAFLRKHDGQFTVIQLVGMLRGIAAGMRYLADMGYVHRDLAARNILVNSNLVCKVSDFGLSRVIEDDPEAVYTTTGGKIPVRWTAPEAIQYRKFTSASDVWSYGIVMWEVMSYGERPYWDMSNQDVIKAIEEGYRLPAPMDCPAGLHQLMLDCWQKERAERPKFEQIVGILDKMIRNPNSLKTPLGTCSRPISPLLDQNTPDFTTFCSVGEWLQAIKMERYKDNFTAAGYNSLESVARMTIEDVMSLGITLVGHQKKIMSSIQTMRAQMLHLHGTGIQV
Ephrin type-A receptor 4 (Homo sapiens), sequence (P54764 whole entry): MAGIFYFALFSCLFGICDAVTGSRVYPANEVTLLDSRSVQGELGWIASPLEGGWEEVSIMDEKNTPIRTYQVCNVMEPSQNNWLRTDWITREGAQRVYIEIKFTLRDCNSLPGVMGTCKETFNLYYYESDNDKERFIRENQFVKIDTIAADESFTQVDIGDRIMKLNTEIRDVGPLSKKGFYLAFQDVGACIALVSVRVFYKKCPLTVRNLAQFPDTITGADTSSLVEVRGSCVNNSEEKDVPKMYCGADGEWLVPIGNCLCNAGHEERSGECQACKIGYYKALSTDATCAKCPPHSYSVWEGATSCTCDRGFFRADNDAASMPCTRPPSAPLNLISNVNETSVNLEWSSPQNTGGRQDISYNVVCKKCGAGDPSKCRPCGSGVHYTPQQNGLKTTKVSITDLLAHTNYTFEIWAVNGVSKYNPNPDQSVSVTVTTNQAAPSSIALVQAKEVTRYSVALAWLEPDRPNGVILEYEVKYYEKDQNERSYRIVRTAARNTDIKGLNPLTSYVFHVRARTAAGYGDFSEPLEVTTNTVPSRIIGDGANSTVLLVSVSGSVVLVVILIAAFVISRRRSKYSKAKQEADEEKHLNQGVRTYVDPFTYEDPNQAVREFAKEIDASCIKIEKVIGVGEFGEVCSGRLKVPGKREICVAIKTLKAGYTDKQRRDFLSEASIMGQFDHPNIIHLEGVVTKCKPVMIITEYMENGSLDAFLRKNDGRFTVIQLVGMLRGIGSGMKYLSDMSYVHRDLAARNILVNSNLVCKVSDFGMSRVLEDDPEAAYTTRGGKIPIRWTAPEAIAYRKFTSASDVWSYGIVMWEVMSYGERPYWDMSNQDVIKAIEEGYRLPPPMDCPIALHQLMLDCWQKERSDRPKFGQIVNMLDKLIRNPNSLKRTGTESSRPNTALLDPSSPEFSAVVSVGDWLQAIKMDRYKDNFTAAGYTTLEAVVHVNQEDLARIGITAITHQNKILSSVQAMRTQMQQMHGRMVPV
Ephrin type-A receptor 5 (Homo sapiens), sequence (P54756 whole entry): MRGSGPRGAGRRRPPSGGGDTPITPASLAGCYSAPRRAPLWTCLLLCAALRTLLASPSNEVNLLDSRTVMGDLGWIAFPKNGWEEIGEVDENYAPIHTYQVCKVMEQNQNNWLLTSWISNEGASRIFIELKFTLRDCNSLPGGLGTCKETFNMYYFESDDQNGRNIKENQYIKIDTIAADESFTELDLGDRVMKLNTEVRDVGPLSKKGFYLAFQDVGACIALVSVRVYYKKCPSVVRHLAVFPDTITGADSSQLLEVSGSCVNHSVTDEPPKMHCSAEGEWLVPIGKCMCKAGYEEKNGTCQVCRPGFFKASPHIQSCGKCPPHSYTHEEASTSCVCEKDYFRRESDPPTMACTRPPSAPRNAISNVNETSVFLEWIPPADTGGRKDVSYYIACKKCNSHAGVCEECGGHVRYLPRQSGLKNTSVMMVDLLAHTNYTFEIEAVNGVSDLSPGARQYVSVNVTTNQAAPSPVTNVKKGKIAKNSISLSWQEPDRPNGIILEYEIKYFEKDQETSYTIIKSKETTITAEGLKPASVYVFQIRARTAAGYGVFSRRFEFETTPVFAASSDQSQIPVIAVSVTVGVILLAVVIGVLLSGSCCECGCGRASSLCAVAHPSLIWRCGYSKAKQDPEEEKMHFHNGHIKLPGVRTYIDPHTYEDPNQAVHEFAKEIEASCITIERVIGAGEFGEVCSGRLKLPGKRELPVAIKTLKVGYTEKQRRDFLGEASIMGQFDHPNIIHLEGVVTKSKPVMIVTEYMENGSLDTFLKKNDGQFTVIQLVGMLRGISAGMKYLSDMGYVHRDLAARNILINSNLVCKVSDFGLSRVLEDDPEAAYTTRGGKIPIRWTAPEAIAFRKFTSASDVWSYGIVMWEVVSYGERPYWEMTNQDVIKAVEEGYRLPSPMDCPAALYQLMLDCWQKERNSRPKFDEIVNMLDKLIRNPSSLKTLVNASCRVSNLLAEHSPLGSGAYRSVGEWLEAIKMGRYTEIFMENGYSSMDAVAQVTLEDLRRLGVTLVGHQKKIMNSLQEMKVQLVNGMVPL

As for `O=C1NC(=O)c2cc(Nc3ccc(F)cc3)c(Nc3ccc(F)cc3)cc21`, the residual activity in [1] worked out at 76%; in assay [2], 100%; in assay [3], 83%; in assay [4], 93%; in assay [5] it was 71%; in [6] it was 74%. Further, the residual activity in [7] is 21%; in assay [8], 87%; in assay [9], 56%; in assay [10], 82%.
